In PubChem BioAssay AID1159606 (Sanford-Burnham Center for Chemical Genomics, 2016):
Out of some 360,000 compounds screened, about 7,300 (2%) were called active. No stated cut-off is given here; in the data, active means inhibition above about 50%; inactive means the rest. Only a selection was taken, and actives are over-represented in it overall.

assay: inhibitors of TWEAK-Fn14 signaling, primary screen, luciferase reporter cells, uHTS (AID 1159606); details: TWEAK-stimulated Fn14 reporter cells, luciferase luminescence, 8 h; at 10 µM; hits give high values

Compound | inhibition
CN1CCN(S(=O)(=O)c2cccc(C(=O)Nc3cccc(S(N)(=O)=O)c3)c2)CC1 | 14.8% (inactive)
CC1=NN(c2cccc(Cl)c2)C(=O)C12CC(C)=C(C)CS2 (stereo unspecified) | -6.06% (inactive)
CC(C)=CCN1CCN(Cc2ccc(Oc3ncccn3)cc2)CC1CCO (stereo unspecified) | 14.3% (inactive)
CN(C(=O)COC(=O)Cn1cnc2c1c(=O)n(C)c(=O)n2C)C1(C#N)CCCCC1 | -7.55% (inactive)
O=[N+]([O-])c1cc(Br)c(O)c(/C=N/Nc2nc3ccccc3s2)c1 | 75.7% (active)
CN(C)S(=O)(=O)c1ccc(N2CCCC2)c(C(=O)Nc2cccc(F)c2)c1 | 0.2% (inactive)
C=CCSc1nsc(NC(=O)Nc2cccc(C(C)=O)c2)n1 | 91% (active)
CC(C)Sc1ncnc2c1cnn2-c1ccccc1 | 15.4% (inactive)
CCOc1ccc(N2C(=O)CSC2=NC#N)cc1 | 11.8% (inactive)
CCOC(=O)N1CCN(C(=O)C2CCCN(c3ncnc4c3sc3cccc(F)c34)C2)CC1 (stereo unspecified) | 28.8% (inactive)
Cc1ccc(-c2c[n+](=O)c3c(n2[O-])CCC3)cc1 | -2.42% (inactive)
Cc1cc(C)n2nc(C(=O)Nc3cccc(S(=O)(=O)N4CCOCC4)c3)nc2n1 | -5.76% (inactive)
CSC1=NN(c2ccccc2)CN(c2ccccc2)N1C | 11.5% (inactive)
COCn1c(C(O)c2ccccc2)cc2ccccc21 (stereo unspecified) | 3.63% (inactive)
Cc1ccc(CCN2CC(C(=O)O)CC2=O)cc1 (stereo unspecified) | -5.87% (inactive)
Cc1cccc(CN2CCN(C3CN(Cc4ccccc4)S(=O)(=O)C3)CC2)c1 (stereo unspecified) | -19.1% (inactive)
Cc1cccc(C(=O)O)c1[N+](=O)[O-] | -0.13% (inactive)
O=C(O)CCn1c(O)c(C=C2N=c3ccccc3=N2)sc1=S | 90.8% (active)
CC(=O)c1c(C)[nH]c(C(=O)OCC(=O)Nc2sc3c(c2C#N)CCCC3)c1C | 64.3% (active)
O=C(CN1C(=O)c2ccccc2S1(=O)=O)N1CCc2ccccc21 | 103% (active)
Cc1ccc(CS(=O)(=O)c2ncc(Cl)c(C(=O)Nc3nnc(C)s3)n2)cc1 | 96.5% (active)
Cc1cccc(C)c1NC(=O)CCS(=O)(=O)c1cccc2nsnc12 | -23.2% (inactive)
COc1ccccc1/C=C/C1=NC(=C\N(C)C)/C(=O)O1 | -17.3% (inactive)

Compound | inhibition
COc1ccc(S(=O)(=O)N2C[C@H]3CON(C)[C@H]3C[C@H]2c2cccc(Br)c2)cc1 | -6.92% (inactive)
Cc1nc2cc(NCc3cccs3)ccc2n1C | -6.1% (inactive)
Cc1ccc(C)c(NC(=O)CSc2nc3c(oc4ccccc43)c(=O)n2-c2ccccc2)c1 | 25.1% (inactive)
O=C(CCC(=O)OCc1cccc(C(=O)Oc2ccccc2)c1)Nc1cccc2ccccc12 | -15.2% (inactive)
CCOc1cccc(/C=C/c2ccc3ccccc3n2)c1OC(C)=O | 60% (active)
O=C(CN(C(=O)c1csnn1)c1cccc(F)c1)NCc1ccc(F)cc1 | 0.95% (inactive)
O=C(O)CCn1cc(/C=C/C(=O)c2ccc(Cl)cc2)c(-c2cccc(Br)c2)n1 | 66% (active)
CCOc1c2ccc(C(=O)NCc3ccc4c(c3)OCO4)cc2nn1C | -1.73% (inactive)
COC(=O)c1ccc2c(c1)S(=O)(=O)NC2C (stereo unspecified) | -6.18% (inactive)
Cc1ccc(CNC(=O)c2ccc3c(c2)S(=O)(=O)c2ccccc2C3=O)cc1 | -18% (inactive)
CC(=O)Cn1cnc2c(cnn2-c2ccccc2)c1=O | 4.23% (inactive)
O=C(Nc1ccccn1)C1CCN(S(=O)(=O)c2ccc3c(c2)OCCO3)CC1 | -16% (inactive)
O=C(c1ccc2c(c1)C(=O)N(c1ccc(Cl)cc1)C2=O)N1CCN(c2ccccn2)CC1 | -12.4% (inactive)
CCc1oc(-c2ccc(OC)cc2)c(C(=O)OCCCCCO)c1C(C)OCCO (stereo unspecified) | -8.4% (inactive)
O=C(CN1C(=O)/C(=C\c2ccc(C(F)(F)F)cc2)Sc2ccccc21)NCc1ccco1 | 27.1% (inactive)
COCCNC(=S)N1CCC(NC(=O)C23CC4CC(CC(C4)C2)C3)CC1 | 15.9% (inactive)
O=C(NCCc1ccccc1)c1cccc(NC(=O)c2ccccc2)c1 | -19.1% (inactive)
CCCc1nc2c3ccccc3ccn2c1Cc1ccccc1C(F)(F)F | 8.3% (inactive)
Cc1cc(Cl)c(S(=O)(=O)NCC2CCCO2)cc1OCC(N)=O (stereo unspecified) | 3.22% (inactive)
CC(=O)Nc1c2c(nn1-c1cccc(C)c1)CSC2 | -5.72% (inactive)
O=C1NC[C@@H](CCCCN2CCN(CCc3ccc(O)cc3)C(=O)C2=O)N(CC2CCCCC2)C1=O | 10.2% (inactive)
CC(C)(C)OC(=O)C[C@@H]1C/C=C\C[C@@H](CC(=O)NCCO)C(=O)N[C@H](Cc2c[nH]c3ccccc23)COC1=O | -8.05% (inactive)
CS(=O)(=O)/C(C#N)=C/c1cccn1S(=O)(=O)c1ccc([N+](=O)[O-])cc1 | -15.1% (inactive)

Compound | inhibition
Cc1nnsc1C(=O)NCc1c(F)cccc1Cl | 21.4% (inactive)
NC(=O)C1CC(=O)N(c2ccc(OCC(=O)NCc3ccccc3)cc2)C1 (stereo unspecified) | 32.7% (inactive)
COc1ccc(N(CC(=O)Nc2ccc(C)cc2C)S(=O)(=O)c2ccccc2[N+](=O)[O-])c(OC)c1 | 0.97% (inactive)
O=S(=O)(Cc1ccc(Cl)cc1Cl)c1ccc(Cl)cc1 | 12.1% (inactive)
COc1ccc(NC(=O)C(Br)C(C)C)cc1 (stereo unspecified) | -6.35% (inactive)
O=C(CSc1nnnn1-c1ccc(O)cc1)c1ccc(F)cc1 | -10.2% (inactive)
CN(Cc1ccccc1)C(=O)[C@@H]1CCCN1C(=O)[C@@H]1CCCN1C(=O)c1c(F)cccc1F | 12.3% (inactive)
O=C(c1ccc(F)cc1)N1CCC(n2nnc3ccccc32)CC1 | -5.58% (inactive)
COc1ccc(CNC(=O)COC(=O)CCS(=O)(=O)c2ccc(C)cc2)cc1OC | -0.44% (inactive)
C=CCN1CCN(C(=O)CCCc2ccccc2)CC1 | 86.5% (active)
COc1cccc(C(=O)OCC(=O)c2[nH]c(C)c(C(C)=O)c2C)c1 | -4.4% (inactive)
COc1cccc(/C=C/C(=O)OCC(=O)N2CCCc3ccccc32)c1 | -1.49% (inactive)
Cc1noc(C)c1S(=O)(=O)N(CC(=O)Nc1ccc2c(c1)OCCO2)c1ccc(C(C)C)cc1 | 35.5% (inactive)
Cc1cc(Br)cn2c(Cc3ccccc3C(F)(F)F)c(-c3ccc(Cl)cc3)nc12 | 26.9% (inactive)
CN(C)Cc1ccc(F)cc1Sc1cc(Cl)ccc1Cl | 5.28% (inactive)
COc1ccc(C(=NN)c2ccc(OC)cc2)cc1 | -20.6% (inactive)
Cc1cc(C)c(C)c(S(=O)(=O)Nc2ccc(O)cc2)c1C | 22.9% (inactive)
c1ccc(CNc2ncnc3[nH]ncc23)cc1 | 2.58% (inactive)
CC1(C(=O)NS(=O)(=O)c2ccccc2)CCN1C(=O)C1CCCCC1 (stereo unspecified) | -10.4% (inactive)
O=C(CN1CCN(S(=O)(=O)c2ccc(F)cc2)CC1)NC1CC1 | 0.09% (inactive)
CC(Oc1ccc(F)cc1)C(=O)Nc1ccccc1C(=O)NC1CC1 (stereo unspecified) | 8.99% (inactive)
O=C(CCCCCn1c(=O)[nH]c2ccccc2c1=O)NCCc1c[nH]c2ccccc12 | 35% (inactive)
O=C(O)c1ccc(/C=C2\SC(=S)N(NC(=O)c3ccc(Br)cc3)C2=O)cc1 | 2.06% (inactive)

Compound | inhibition
COCCN(C(=O)CC1CCCCC1)c1c(N)n(CC(C)C)c(=O)[nH]c1=O | 19.1% (inactive)
O=C(/C=C/[C@H]1O[C@@H](n2cnc3c(NC(=O)c4ccccc4)ncnc32)[C@H](O)[C@@H]1O)NCc1ccccc1 | -7.74% (inactive)
O=C(CCc1ccccc1)Nc1cccc(-c2nnc(-c3ccco3)o2)c1 | 52.6% (active)
Cc1cc(C)c(C#N)c(SCC(=O)N(CC(C)C)C2CCS(=O)(=O)C2)n1 (stereo unspecified) | 4.51% (inactive)
CC1(C(=O)Nc2cccc3cccnc23)CCN1C(=O)CCC1CCCC1 (stereo unspecified) | 8.06% (inactive)
CC(NS(=O)(=O)c1ccc(Cl)cc1)C(=O)Nc1ccc2c(c1)OCCO2 (stereo unspecified) | 32.7% (inactive)
COc1ccc(NC(=O)CSCc2ccc([N+](=O)[O-])cc2)cc1OC | 6.35% (inactive)
Cc1cc(C)nc(Nc2n[nH]c(-c3ccccc3N)n2)n1 | 53.5% (active)
COc1cncc(-c2cnc3sc(NCCc4ccccn4)nn23)c1 | 64.8% (active)
Brc1ccc(-c2nn[nH]n2)cc1 | 5.03% (inactive)
CC1Cc2ccccc2N1S(=O)(=O)c1c(N)n(C)c(=O)n(C)c1=O (stereo unspecified) | -4.11% (inactive)
COc1cccc2c(C)c(C(=O)O)[nH]c12 | 74.4% (active)
CCCCCc1c(-c2cccc(Br)c2)ncn1CCc1ccccc1OC | -2.04% (inactive)
COCCn1c(C)cc(C(=O)COC(=O)CNC(=O)c2ccco2)c1C | 5.04% (inactive)
N#CCSc1nc(-c2ccccc2)nc2ccc(F)cc12 | 85.4% (active)
O=C1c2ccccc2C(=O)N1CCC#Cc1ccc2cc(C3(O)CCCCC3)oc(=O)c2c1 | 71.2% (active)
Cc1cccc(CN2CCN(C3CN(Cc4cn(Cc5cc(C)cc(C)c5)nn4)S(=O)(=O)C3)CC2)c1 (stereo unspecified) | 12.5% (inactive)
CCOC12CC(C)(C)CC(C)(CC3=C1C(=O)CC(C)(C)C3)C2 (stereo unspecified) | 76.6% (active)
COc1ccc(COC[C@H](CC(C)C)N2CCN(C(=O)c3cccc(C(F)(F)F)c3)CCC2=O)cc1 | 0.93% (inactive)
O=C(c1ccc(F)cc1)n1c(=S)nc2ccccn21 | 78.2% (active)
COc1cc(OC)cc(C(=O)NCCSCc2ccc(Cl)cc2)c1 | 0.23% (inactive)
O=C(NCc1ccc(F)cc1)C1CCN(C(=O)Nc2ccc(F)cc2)CC1 | 31.5% (inactive)
